The source of these data is PubChem BioAssay (NCI).

Molecules are shown by their SMILES. This is part of a sample that, as a whole, favours compounds with a hit. Of some 79,000 tested, about 15% had one in any assay. A number with no mark means an inactive call. The source made the active and inactive calls. Rule as the data show it: active = growth inhibition above about 70%; inactive = the rest.

The assay in a line: NCI Yeast Anticancer Drug Screen. Data for the sgs1 mgt1 strain (AID 161).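 Also: 0% = growth of cultures given vehicle only.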 Conditions: S. cerevisiae sgs1 mgt1 strain, at 50.0 µM, stronger effect = higher value. The gist of the method:
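Mutant yeast exposed to compound; growth scored against vehicle-only wells.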
With `COc1cccc(/C=N\c2nc(-c3ccccc3Cl)cs2)c1O`, the growth inhibition was 32.4%.

For the molecule `COC(=O)C1CCC(=O)N1C(c1ccc(OC)cc1)c1ccc(OC)cc1` (centres undefined), the growth inhibition is 13.4%.

For the molecule `O=C(Nc1ccc(Cl)c([N+](=O)[O-])c1)Oc1ccc2ccccc2c1`, the growth inhibition was 8.15%.

As for `COc1ccc(CCN=Cc2ccc(Cl)cc2)cc1OC`, the growth inhibition was 15.4%.

`C1CCC2(CC1)OCCS2`: the growth inhibition was 11.2%.

For the molecule `Nc1ccc(O)c(C(=O)O)c1`, the growth inhibition is 11.2%.

With `O=S(=O)(OCC1CC2CCC1CC2)c1ccc(Br)cc1` (centres undefined), the growth inhibition was 9.35%.

`O=C(NC(CSSCC(NC(=O)OCc1ccccc1)C(=O)O)C(=O)O)OCc1ccccc1` (centres undefined): the growth inhibition is -2.4%.

Take `CN(C)CC(N)C(=O)O` (centres undefined): the growth inhibition is -12.2%.

For the molecule `COC(=O)c1oc([N+](=O)[O-])c(-c2ccccc2)c1-c1ccccc1`, the growth inhibition was 29.3%.

Take `COC(=O)c1cc(C(=O)OC)cc([N+](=O)[O-])c1`: the growth inhibition was 8.75%.

As for `CS/C(=C\c1ccc2ccccc2[n+]1C)N1CCN(CCCO)CC1`, the growth inhibition was 9.95%.

Turning to `Cc1c(O)nc(N)[nH]c1=O`, the growth inhibition was -22.6%.

On to `CCCC(=O)c1ccc2c(c1)CCc1cc(O)ccc1-2`, for which the growth inhibition is 12.3%.

For `C=CCC(O)CC=C`, the growth inhibition was 7.15%.

Turning to `CCC(c1ccc(OC)cc1)c1cc2c(cc1OCCO)OCO2` (centres undefined), the growth inhibition is 81.7% (active).

Regarding `C(#CCN1CCOCC1)CCCN1CCOCC1`, the growth inhibition was -2.45%.

As to `O=C1NC(N2CCCCC2)=N/C1=C\c1ccccc1`, the growth inhibition was -6.1%.

For the molecule `CC(=O)C(C(=O)C(=O)Nc1cc(Cl)c(Cl)cc1Cl)c1csc(N)n1` (centres undefined), the growth inhibition is -1.85%.
